Laboratory results as given in PubChem BioAssay (NCATS).
Where “and” joins values, the source holds several entries; their conditions need not be identical. Equal values may be shown once. Records with an inconclusive call do not appear. Calls of active or inactive are those of the source. Calls come from the whole dose curve; as a rule, active = well fitted inhibition curve with a large enough effect; inconclusive = small, poorly fitted or top-dose-only effect; inactive = flat fitted curve, though single readings scatter.

Tests used:
[1] = tested on: TAB165; assay: qHTS profiling for inhibitors of Plasmodium falciparum proliferation (AID 504749); note: potency is the fitted concentration of half-maximal effect; details: P. falciparum in erythrocytes, SYBR Green DNA, 72 h; series mostly up to 28.7 µM
How it was run: (§1)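 P. falciparum-infected erythrocytes (0.3% parasitemia, 2.5% hematocrit) incubated with compound 72 h at 37 C, 5% CO2. Parasite DNA detected by SYBR Green after lysis, overnight at room temperature; normalised to 0.29 uM artemisinin and DMSO.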

[2] = tested on: HEK293; assay: Cytotoxic Profiling of Annotated Libraries Using Quantitative High-Throughput Screening (AID 1296008); details: Five cell lines viability, CellTiter-Glo ATP luminescence, 48-72 h; max response: active compounds read low; note: potency is the fitted concentration of half-maximal effect; for max response: % is set by controls: 0 for no effect and ±100 for the full control effect
How it was run: (§2)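 Cells exposed to compounds for 48 or 72 hr at 37 degrees Celsius. Viability read as ATP-coupled luminescence with CellTiter-Glo after 10 min at room temperature.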

[3] = tested on: HaCat; assay: as above; details: Five cell lines viability, CellTiter-Glo ATP luminescence, 48-72 h; max response: active compounds read low
How it was run: as §2

[4] = tested on: NIH3T3; assay: as above; details: Five cell lines viability, CellTiter-Glo ATP luminescence, 48-72 h; max response: active compounds read low
How it was run: as §2

[5] = tested on: HACAT; assay: qHTS assay to identify novel small-molecules to repurpose for Merkel cell carcinoma treatment (AID 1296009); details: MCC and control cell lines, CellTiter-Glo viability, 72 h; at 44.8 µM (top of the series) unless noted
How it was run: (§3)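 Cells were treated for 72 hr at 37 degree celsius with compounds in 8- or 11-point dose response. Viability was read by CellTiter-Glo luminescence, normalized to no-cell (cytotoxicity) and DMSO controls.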

[6] = tested on: TAB113; assay: qHTS profiling for inhibitors of Plasmodium falciparum proliferation (AID 504749); note: potency is the fitted concentration of half-maximal effect; details: P. falciparum in erythrocytes, SYBR Green DNA, 72 h; series mostly up to 28.7 µM
How it was run: as §1

[7] = tested on: W2; assay: as above; details: P. falciparum in erythrocytes, SYBR Green DNA, 72 h; series mostly up to 28.7 µM
How it was run: as §1

[8] = tested on: KB-3-1; assay: Cytotoxic Profiling of Annotated Libraries Using Quantitative High-Throughput Screening (AID 1296008); details: Five cell lines viability, CellTiter-Glo ATP luminescence, 48-72 h; max response: active compounds read low; note: potency is the fitted concentration of half-maximal effect; for max response: % is set by controls: 0 for no effect and ±100 for the full control effect
How it was run: as §2

[9] = tested on: HEK293T; assay: qHTS assay to identify novel small-molecules to repurpose for Merkel cell carcinoma treatment (AID 1296009); details: MCC and control cell lines, CellTiter-Glo viability, 72 h; at 44.8 µM (top of the series) unless noted
How it was run: as §3
Note: nearly all actives have a fitted effect of over 60% in size.

NC(=O)C1(N2CCCCC2)CCN(CCCC(=O)c2ccc(F)cc2)CC1
inactive: Potency [1] | max response [2] -19.7% | outcome [3] | max response [4] -2.39% | outcome [5]

Nc1nc(N)c(-c2ccccc2)s1
inactive: Potency [6] | Potency [1] | Potency [7] | max response [2] -1.75% | max response [3] -10.8% | max response [8] -0.967% | max response [4] 2.51%

Cc1cccc(C)c1NC(=O)CN1CCCC1
inactive: Potency [1] | max response [2] 0.0979% | outcome [3] | max response [8] 8.28% | max response [4] 1.81% | outcome [5]

CCN(CC)CCNC(=O)COc1ccc(OC)cc1
inactive: Potency [6] | Potency [1] | max response [2] 4.77% | max response [4] -6.7%

CO[C@]12C[C@@H](COC(=O)c3cncc(Br)c3)CN(C)[C@@H]1Cc1cn(C)c3cccc2c13
inactive: Potency [6] | max response [2] -26.4% | outcome [3] | max response [4] 0.842% | outcome [5]
active: Potency [7] 6.75 µM

Cc1cc2c(OCC(CNC(C)(C)C)OC(=O)c3ccccc3)cccc2[nH]1 (stereo unspecified)
active: Potency [7] 2.13 µM
inactive: Potency [6] | outcome [2] | max response [3] 1.54% | max response [8] -8.32% | max response [4] 2.07% | outcome [9]

CCCCCCCCCCCCCC[N+](C)(C)Cc1ccccc1
active: Potency [6] 6.31 µM | Potency [1] 5.62 µM | Potency [7] 4.26 µM | Potency [2] 2.99 µM | Potency [3] 11.9 µM

CC(=O)NO
inactive: Potency [6] | Potency [1] | Potency [7] | max response [2] 1.75% | max response [3] -61% | max response [8] 15.6% | max response [4] 2.47%

O=C(Nc1ncc([N+](=O)[O-])s1)c1cccs1
inactive: Potency [6] | Potency [1] | Potency [7] | max response [3] -23.3%
active: Potency [2] 15 µM

Cc1ccc(S(=O)(=O)NC(=O)NC2CCCC2)cc1
inactive: Potency [6] | Potency [1] | Potency [7] | max response [2] -5.76% | max response [3] 2.64% | max response [8] 5.86% | max response [4] 3.93%

FC(F)(F)C(F)(F)C(F)(F)C(F)(F)C(F)(F)C(F)(F)C(F)(F)C(F)(F)Br
inactive: Potency [6] | Potency [1] | Potency [7] | max response [2] 0.523% | outcome [3] | max response [8] 13.3% | max response [4] -4.33% | outcome [5]

CCO[C@@H]1O[C@H](C(COCc2ccccc2)OCc2ccccc2)[C@H](OCc2ccccc2)[C@H]1O (stereo partly specified)
active: Potency [2] 16.8 µM
inactive: max response [8] -15.4%

Oc1ccc(Cl)cc1Cc1cc(Cl)ccc1O
active: Potency [1] 11.2 µM | Potency [2] 21.1 µM

CNCCCCOc1ccccc1Cc1ccccc1
active: Potency [7] 1.35 µM | Potency [2] 15 µM
inactive: max response [3] -10% | max response [8] 9.62%

CCc1nn(CCCN2CCN(c3cccc(Cl)c3)CC2)c(=O)n1CCOc1ccccc1
inactive: max response [8] 3.08% and -5.51%
